In all, about 360,000 compounds went through this assay and about 25,000 (6.9%) were called active. About 9% were inconclusive and are not listed. What follows is part of a selection rich in actives, with near analogues and random picks from the rest. Unmarked numbers belong to inactive results. Calls follow the shape of the dose curve; as a rule, active = well fitted inhibition curve with a large enough effect; inconclusive = small, poorly fitted or top-dose-only effect; inactive = flat fitted curve, though single readings scatter.
Biological target: Luciferin 4-monooxygenase (Photinus pyralis) (UniProt P08659)
Assay: qHTS profiling assay for firefly luciferase inhibitor/activator using purifed enzyme and Km concentrations of substrates (counterscreen for miR-21 project); also: nearly all actives have a fitted effect of over 55% in size;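 as to activity change, negative = inhibition: plate controls were vehicle for no effect and reference inhibitor for full effect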
Conditions: purified FLuc, luminescence inhibition; series mostly up to 57.5 µM; activity change, negative = inhibition: at the top concentration
Method in brief: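 Purified P. pyralis luciferase (10nM final) with 10uM D-luciferin and 10uM ATP (Km levels) in 50mM Tris acetate pH 7.5, 10mM Mg acetate, 0.01% Tween-20, 0.05% BSA; qHTS 6-point titration, ~60 µM downward; luminescence read.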
Potency is read from the fitted curve at half-maximal effect.

Chain of Luciferin 4-monooxygenase (Photinus pyralis) (P08659 whole entry, looked up): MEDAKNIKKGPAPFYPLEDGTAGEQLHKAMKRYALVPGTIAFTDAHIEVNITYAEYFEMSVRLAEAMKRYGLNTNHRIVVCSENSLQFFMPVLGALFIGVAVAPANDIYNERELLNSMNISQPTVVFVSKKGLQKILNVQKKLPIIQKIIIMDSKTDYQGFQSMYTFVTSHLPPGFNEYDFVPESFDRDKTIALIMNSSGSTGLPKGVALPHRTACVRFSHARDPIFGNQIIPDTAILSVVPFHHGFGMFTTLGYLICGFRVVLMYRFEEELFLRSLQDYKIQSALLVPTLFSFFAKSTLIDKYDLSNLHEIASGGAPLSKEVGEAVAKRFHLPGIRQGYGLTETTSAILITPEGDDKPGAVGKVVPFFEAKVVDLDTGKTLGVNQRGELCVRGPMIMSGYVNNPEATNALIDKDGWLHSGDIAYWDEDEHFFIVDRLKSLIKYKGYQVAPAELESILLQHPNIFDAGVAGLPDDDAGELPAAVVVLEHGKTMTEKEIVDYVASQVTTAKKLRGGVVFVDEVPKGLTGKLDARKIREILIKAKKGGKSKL

Point of comparison: `Cc1cc(C)c(CN2CCN(C(=O)Cn3ccc(NC(=O)OCc4ccccc4)nc3=O)CC2)c(C)c1`, “activity change, negative = inhibition” value -0.647%. Against it:
- CCCN(CCC)S(=O)(=O)c1ccc(C(=O)Nc2sc3c(c2C(=O)OC)CCN(CC)C3)cc1 — lower, -4.85%
- CCc1nnc(NC(=O)C2CCN(C(=O)c3ccccc3C)CC2)s1 — higher, -0.48%
- O=C(/C=C/c1ccc(Cl)cc1)Nc1ccc(Br)cn1 — lower, -2.22%
- CC(C)(C)c1ccc(/C=C/C(=O)NC2CCS(=O)(=O)C2)cc1 (stereo not drawn) — lower, -16%
- O=S(=O)(Cc1nnnn1-c1ccc(Br)cc1)c1ccc(F)cc1 — lower, -2.88%
- Cc1cc(C(=O)OCC(=O)N2c3ccccc3NC(=O)C2(C)C)c(C)n1-c1ccccc1 — lower, -13.2%
- CC(=O)Nc1ccc(C(=O)Nc2nc(-c3cc(C)n(Cc4ccccc4)c3C)cs2)cc1 — lower, -9.54%
- C=CCSc1ccc(S(=O)(=O)N2CCN(C)CC2)cn1 — higher, 0.976%
- CCN(CC)S(=O)(=O)c1ccc(NC(=O)CN(c2cccc(F)c2)S(C)(=O)=O)cc1 — higher, 1.16%
- COc1cccc(N(CC(=O)Nc2cccc(F)c2)S(C)(=O)=O)c1 — higher, 3.97%
- Cc1nc2ccc(S(=O)(=O)N(C)CC(=O)NC(C)c3ccccc3)cc2s1 (stereo not drawn) — higher, 0.0818%
- COc1cc(NC(=O)CN(C)S(=O)(=O)c2ccc3nc(C)sc3c2)cc(OC)c1 — lower, -2.14%
- C=CCNC(=O)COC(=O)CNC(=O)c1cc(Cl)cc([N+](=O)[O-])c1 — higher, 2.04%
- Cc1ccc(C)c(N2CCN(C(=O)Cc3c(C(=O)O)c(C)cn3C)CC2)c1 — lower, -18.7%
- CSc1cccc(NC(=O)CN2C(=O)CCc3cc(S(=O)(=O)N4CCCCC4)ccc32)c1 — lower, -5.44%
- COc1cccc(OC)c1C(=O)Nc1ccc2c(c1)n(C)c(=O)n2C — higher, 3.13%
- Cn1c(=O)n(C)c2cc(/C=N/NC(=O)c3cccc(Br)c3)ccc21 — lower, -1.27%
- COc1cc(OC)c(OC)cc1/C=C/c1nc2ccccc2c(=O)n1-c1ccc(Br)c(C)c1 — lower, -10%
- CCOCCCNC(=O)c1ccc(CS(=O)(=O)c2cccc(C(F)(F)F)c2)o1 — higher, 1.28%
- CCCCCN1CC(O)=C(c2ccccc2)C1=N — higher, 5.48%
- Cc1nc2scc(-c3cccs3)c2c(=O)n1N — lower, -1.84%
- Cc1nc2c(-c3ccccc3)c(C)[nH]n2c(=O)c1Cl — higher, 0.759%
- Cc1cc2nc3c(=O)n(Cc4ccccc4)c(=O)[nH]c3nc2cc1N — lower, -0.764%
- CCc1c(C)nc2cc(C)[nH]n2c1=O — higher, 4.4%

For `CC(C)(C)c1ccc(/C=C/C(=O)Nc2ncccn2)cc1`, the Potency was 4.78 µM (active).
With `Cc1cc(-c2csc(N)n2)c(C)n1-c1ccccc1` the Potency was 19 µM (active).
`Cc1ccc2nc(-c3ccc(NC(=O)CN(C)S(=O)(=O)c4ccccc4)cc3)sc2c1` was tested, and the Potency was 15.1 µM (active).
For `Cc1cccc(N(CC(=O)Nc2ccc(-c3nc4ccc(C)cc4s3)cc2)S(C)(=O)=O)c1`, the Potency was 5.36 µM (active).
For `Cn1c(=O)n(C)c2cc(C(=O)Nc3ccc(Br)cc3)ccc21`, the Potency was 15.1 µM (active).
With `CCCCN1Cc2c(nc3cc(-c4ccccc4)[nH]n3c2=O)C1=O` the Potency was 19 µM (active).
`C=CCc1c(C)nc2cc(-c3ccccc3)[nH]n2c1=O` was tested, and the Potency was 6.01 µM (active).
In the case of `CCc1c(C)nc2cc(-c3cccs3)[nH]n2c1=O`, the Potency is reported as 16.9 µM (active).

Source: PubChem BioAssay AID588342 (National Center for Advancing Translational Sciences (NCATS), 2011)
